# Screens as filed in PubChem.
# Mdm2-MdmX inh = human Mdm2/MdmX binding inhibition. SaOS-2 split-luciferase Mdm2/MdmX complementation, luminescence. inhibition, % at 8 µM. 3% of 330,000 active. AID 485346;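 active means inhibition of at least 50% at 8 µM in the primary screen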
# Target sequence (O15151 whole entry, looked up): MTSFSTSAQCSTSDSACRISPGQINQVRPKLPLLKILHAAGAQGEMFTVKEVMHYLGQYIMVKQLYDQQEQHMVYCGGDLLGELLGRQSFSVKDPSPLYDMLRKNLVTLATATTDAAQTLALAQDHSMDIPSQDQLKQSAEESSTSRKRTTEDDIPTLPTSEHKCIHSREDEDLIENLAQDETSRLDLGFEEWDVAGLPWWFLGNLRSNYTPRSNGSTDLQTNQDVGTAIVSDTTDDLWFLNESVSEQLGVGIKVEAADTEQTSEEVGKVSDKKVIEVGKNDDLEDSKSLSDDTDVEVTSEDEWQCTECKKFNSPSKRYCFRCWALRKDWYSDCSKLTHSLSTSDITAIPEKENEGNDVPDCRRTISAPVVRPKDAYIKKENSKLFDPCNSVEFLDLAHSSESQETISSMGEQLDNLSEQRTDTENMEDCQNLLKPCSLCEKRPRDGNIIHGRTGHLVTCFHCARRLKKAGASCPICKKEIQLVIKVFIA
# Target sequence (Q00987 whole entry, looked up): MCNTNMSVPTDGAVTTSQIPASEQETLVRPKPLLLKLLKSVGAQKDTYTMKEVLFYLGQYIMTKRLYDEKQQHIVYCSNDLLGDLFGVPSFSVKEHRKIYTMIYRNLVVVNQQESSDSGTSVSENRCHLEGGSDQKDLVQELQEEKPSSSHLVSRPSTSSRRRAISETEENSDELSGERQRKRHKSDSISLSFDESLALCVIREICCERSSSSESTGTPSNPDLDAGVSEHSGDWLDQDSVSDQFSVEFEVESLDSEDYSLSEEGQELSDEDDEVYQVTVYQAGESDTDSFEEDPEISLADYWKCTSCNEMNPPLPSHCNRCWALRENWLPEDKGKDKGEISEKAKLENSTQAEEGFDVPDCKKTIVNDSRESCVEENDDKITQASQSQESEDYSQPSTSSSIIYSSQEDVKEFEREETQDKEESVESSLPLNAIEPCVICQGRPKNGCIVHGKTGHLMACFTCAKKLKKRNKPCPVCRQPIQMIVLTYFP
# MPTP inh = inhibitors of mitochondrial permeability transition pore; inhibition, % at 10 µM; AID 602449; isolated mouse mitochondria, Ca2+ swelling absorbance, 30 min; 1.4% of 360,000 active;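 active means inhibition of 50% or more, scaled per plate between neutral and stimulator controls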;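 further: 0% = DMSO wells given calcium and 100% = 1 mM EGTA wells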
# CSC inhib = blocks cancer stem cells | cancer stem cell-like cells viability, luminescence | inhibition, % at 7.5 µM | 1.1% of 300,000 active | AID 2717; in the data active means inhibition above about 75%; tested in HMLE shEcad cells
# NR3A LBD binder = NR3A (human) ligand-binding domain modulation. Tm shift relative to glycine control, % at 25 µM. NR3A LBD differential scanning fluorimetry, Tm shift; 0% = protein alone, 100% = glycine-bound protein. 2.5% of 340,000 active;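 active means melting temperature shift of at least 10% of the positive control shift, at one fixed dose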
# SKKanGAS inh = SKKanGAS growth inhibition; S. pyogenes SKKanGAS, kanamycin growth, BacTiter-Glo, 6 h; inhibition, % at 7.5 µM; 1.3% of 300,000 active; AID 1662;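 active means mean replicate score, as percent of positive control median, at least 50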;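 further: strain carries kanamycin resistance gene driven by streptokinase promoter and grows in 40 µg/ml kanamycin; loss of luminescence reflects streptokinase promoter inhibition or plain growth inhibition; 0% = median of DMSO wells and 100% = positive control at its reference dose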
# Beta cell apopt = blocks beta cell apoptosis; INS-1E cytokine-induced death, ATP luminescence, 48 h; percent of positive-control rescue, neutral wells zero; protection from apoptosis, % (test concentration not listed); 0.8% of 300,000 active;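 active means Every replicate reaches about 75%, or at least half do and their mean reaches it too, limit read from the data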;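 further: 0% = cytokine-treated negative control wells and 100% = positive control rescue; higher means more ATP so stronger rescue from cytokine killing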
# An asterisk follows results filed as active; x = not tested or not shown. This is a sample that favours compounds with a hit; in the whole collection about 6.9% have one here.
SMILES,Mdm2-MdmX inh,MPTP inh,CSC inhib,NR3A LBD binder,SKKanGAS inh,Beta cell apopt
O=C(NNC(=S)NC(=O)c1cccnc1)c1ccc(F)cc1,12,-4,1,-2,28,-3
CC(C)C[C@H]1CNC(=S)N1C[C@H]1CCCN1C[C@H](Cc1ccc(O)cc1)N1C[C@H](Cc2ccccc2)N(CCc2ccccc2)C1=S,x,-1,x,x,x,x
COc1nc(-c2ccccc2)ncc1S(=O)(=O)c1ccccc1,17,-1,6,2,-9,-2
CC(C)NC(=O)COC(=O)c1ccc(Cl)c(S(N)(=O)=O)c1,18,-6,-11,0,-7,2
O=C(Nc1ccn(Cc2c(F)c(F)cc(F)c2F)n1)c1ccc(COc2ccc(Cl)cc2Cl)o1,9,0,15,-7,50*,-4
O=S(=O)(/N=C(/Nc1cccnc1)c1ccccc1)c1ccc(F)cc1F,-6,-2,-9,1,x,-2
O=C(COc1ccccc1)OCc1csc(Nc2ccccc2)n1,-6,2,-17,-7,-5,-8
CCOc1ccccc1CNC(=O)Cn1nc(C)c2c(C)n(-c3ccc(C)cc3)nc2c1=O,16,2,-1,-1,-2,17
CC1CC2=C(C(=O)O1)C(c1ccc(Cl)cc1)Nc1ccccc1N2 (centres undefined),10,0,3,0,-4,-10
CS(=O)(=O)c1nc(-c2ccccc2)cc(C(F)(F)F)n1,-32,0,107*,3,-23,108*
FC(F)Sc1ccc(NC(=S)NC2CCC(NC(=S)Nc3ccc(SC(F)F)cc3)CC2)cc1 (centres undefined),26,4,25,17*,9,2
COc1ccc(NC(=O)COC(=O)c2c3c(nc4ccccc24)CCCC3)cc1Cl,19,-3,51,4,61*,-9
CCOc1ccc(NC(=O)CC2C(=O)N(C)C(=S)N2Cc2ccc3c(c2)OCO3)cc1 (centres undefined),10,-5,-4,12*,-8,1
Cc1[nH]c2ccccc2c1N=Nc1ccc(F)cc1,0,22,72,25*,-2,-1
COC(=O)c1ccccc1NC(=O)CSc1nc(C)cc(C)n1,23,-1,-11,-2,-13,-8
S=C1NC[C@H](CC2CCCCC2)N1CCCCC1CCCCC1,22,-3,-27,-1,76*,3
CCCCCC(=O)NNC(=O)c1c(O)c2ccccc2n(CC)c1=O,48,2,2,-2,94*,-1
Cc1ccc(C(=O)N2CCCC(C(=O)Nc3cccc(-c4ccc(F)cc4)c3)C2)cn1 (centres undefined),-7,1,-8,0,-3,-2
O=C(NCCCO)C(=O)c1c(-c2ccccc2)cc2ccccn12,4,-1,7,0,4,-3
O=C(/C=N/NC(=O)c1ccccc1Br)c1ccccc1,-6,-1,2,-2,-2,-4
Cc1cc(=O)[nH]c(SCC(=O)Nc2c(C)n(C)n(-c3ccccc3)c2=O)c1C#N,-17,1,-13,1,x,5
Cn1c(N)c(C(=O)COC(=O)CCc2c[nH]c3ccccc23)c(=O)n(C)c1=O,7,1,-1,-5,63*,-9
Clc1ccc(-c2ccc(CNCc3ccccn3)o2)cc1,-12,1,-8,0,57*,8
CN(CC(=O)Nc1ccc(Cl)c(Cl)c1)CC(=O)Nc1ccc2c(c1)OCO2,2,3,80*,2,x,1
COc1ccc(-c2nn(-c3ccccc3)cc2C(N)=O)cc1OC,-3,1,-2,1,-4,-1
SMILES,Mdm2-MdmX inh,MPTP inh,CSC inhib,NR3A LBD binder,SKKanGAS inh,Beta cell apopt
CC(C)(C)c1ccc(C(=O)CC(Sc2ccc(Cl)cc2)C(=O)O)cc1 (centres undefined),7,-2,79*,2,1,-24
COc1ccc(OC)c(N(CC(=O)Nc2ccccc2C(=O)NCc2ccco2)S(C)(=O)=O)c1,11,-2,-13,13*,-6,5
Cc1ccc(/C=C2/Sc3ccc(C(=O)N4CCN(c5ccccn5)CC4)cc3NC2=O)cc1,12,-1,12,0,67*,-7
O=C(Nc1ccc(/C=C/c2nc3ccccc3o2)cc1)c1c(F)cccc1F,-99,2,37,20*,-5,21
CCOc1ccc2nc(NC(=O)/C=C/c3ccc4c(c3)OCO4)sc2c1,35,1,3,35*,-16,8
C=C1CCC2C(C)(C)[C@@H](O)CC[C@@]2(C)[C@@H]1COc1ccc2ccc(=O)oc2c1 (some centres undefined),8,-1,16,-7,52*,-1
COc1ccccc1Cc1c(-c2ccco2)nc2c3ccccc3ccn12,x,-1,x,x,x,x
O=C(NCCCN1CCCC1=O)c1c(O)nc2ccccn2c1=O,3,3,-2,0,8,0
NC(=S)N/N=C/c1ccccc1,-20,0,0,-3,-4,-6
Cc1cc(N2CCCCC2)n2ncc(-c3ccc(Cl)cc3)c2n1,49,0,84*,-1,18,1
Cc1cc(C(=O)Nc2ccccc2C(=O)O)ccc1NC(=O)COc1cccc(C)c1C,0,1,12,-2,54*,4
Nc1cc(C(=O)O)ccc1Nc1ccccc1,2,0,-1,-3,17,4
Cc1cccc(N2C(S)=C(C#N)C(=O)NC23CCCCC3)c1,-26,0,-12,16*,-1,3
Cc1cc(=O)oc2c(C)c(OCC(=O)Nc3cccnc3)ccc12,6,0,-6,-1,-4,-3
Cc1cc(NC(=O)COC(=O)c2ccccc2NCCO)no1,-7,-1,-13,2,x,-9
